Measured values reported in PubChem BioAssay (NCI).
The panel holds about 83,000 compounds, 20% with a hit somewhere; the sample as a whole holds those more often.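 Cells were grown in 96-well plates and exposed to the test compound at a single concentration for 48 hours; results are reported as percent growth, with values below 10 considered active.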 Values without a mark were called inactive. Active and inactive are the calls of the source.

Tested on: HL-60(TB) leukemia
Assay: NCI-60 one-dose screen, 48 h (100 = growth as untreated, 0 = no growth, -100 = all killed)
Settings: 10 µM unless noted

SMILES	growth
Cc1ccc(C(=Nc2ccccc2)N=P(c2ccccc2)(c2ccccc2)c2ccccc2)cc1	-4.41% (active)
O=[N+]([O-])c1c(O)c(Cl)cc(Cl)c1Cl	92.1%
CN(C(=O)NCc1cccc(F)c1Cl)[C@H](COC(=O)Nc1cc2ccccc2cn1)CC(O)CO (some centres undefined)	90.5%
COc1ccccc1CNCCCN1C(=O)c2ccc3c4c(ccc(c24)C1=O)C(=O)N(CCCCNCCCN)C3=O	-34.2% (active)
Oc1c(C(Nc2ccccc2Br)c2ccccc2)ccc2cccnc12 (centres undefined)	-17.8% (active)
COc1c(CCC[P+](c2ccccc2)(c2ccccc2)c2ccccc2)cc2c(c1OC)OCO2	10.2%
Fc1cc(F)cc(C(c2c[nH]c3ccccc23)c2c[nH]c3ccccc23)c1	147%
O=C1/C(=C\c2cn(Cc3ccccc3)c3ccc(Br)cc23)c2ccccc2N1c1c(Cl)cccc1Cl	97%
C=C(C)[C@@H]1CC[C@]2(C(=O)O)CC[C@]3(C)[C@H](CC[C@@H]4[C@@]5(C)C[C@@H](CC#Cc6ccc(Cl)cc6)C(=O)C(C)(C)[C@@H]5CC[C@]43C)[C@@H]12	22.2%
COc1cc(C(N)=O)cc(OC)c1OC	96.6%
O=C(Cc1ccc2c(c1)OCCO2)Nc1nc2ccc(F)cc2s1	99.6%
O=C1/C(=C/c2cccc(F)c2)CN(C(=O)C(Cl)Cl)C/C1=C\c1cccc(F)c1	-41.6% (active)
O=[N+]([O-])c1ccc2[nH]c3nccc(NCc4cccc(Cl)c4)c3c2c1	82.9%
C[N+](C)(C)c1ccc(CC2c3ccccc3-c3ccccc32)cc1	47.8%
O=C(NCCNc1nccc(-c2c(-c3cccc(O)c3)nc3sccn23)n1)c1ccc(N2CCOCC2)c(C(F)(F)F)c1	113%
Oc1ccccc1/C=N\NC(=S)Nc1ccc(F)cc1	-10.3% (active)
Fc1cc(-c2cnc3nonc3n2)c(Cl)cc1Cl	-20.2% (active)
CCN1C(=O)N(CC)C2C1NN=c1s/c(=C\c3ccc(OC)cc3)c(=O)n12 (centres undefined)	-45.9% (active)
NC(N)=N/N=C/c1cccc(Br)c1	95.3%
O=C1/C(=C/c2ccc(OCCCOc3ccc(Cl)cc3)cc2)N=C2SCCCN12	93%

SMILES	growth
CCOC(=O)c1noc2c1CCc1c-2cn(Cc2ccc(OC)cc2)c1-c1cc(OC)c(OC)c(OC)c1	-25.5% (active)
CNC(=O)c1cc(COc2nnc(Nc3ccc(Cl)cc3)c3ccoc23)ccn1	120%
O=[N+]([O-])c1ccc(N/N=C\c2ccccc2[N+](=O)[O-])nc1	109%
O=C(Nc1ccc2ncnc(Nc3ccc(Oc4cccc(F)c4)c(Cl)c3)c2c1)c1ccc(CNCCO)cc1	22.3%
COC(=O)c1nc(-c2ccccc2)oc1S(=O)(=O)N1CCCC(C)C1 (centres undefined)	15%
Cc1cc(N(CCNc2ccnc3cc(Cl)ccc23)Cc2ccc3c(c2)OCO3)nc(N2CCN(C)CC2)n1	-57.8% (active)
COc1ccc(CCN=Cc2ccc(Cl)cc2)cc1OC	86.6%
O=C(Nc1ccc(Cl)cc1F)c1cc(Br)ccc1O	-39.8% (active)
C=C(CN=[N+]=[N-])[C@@H]1CC[C@]2(C)[C@H](CC[C@@H]3[C@H]4[C@H]5OC(=O)[C@@]4(CCC5(C)C)CC[C@]32C)[C@@]1(C)CCC#N	22.7% [100 µM]
O=C1Nc2ccc(Cl)cc2/C1=C\c1c(-c2ccc(F)cc2)nc2ccccn12	-37.7% (active)
CCCCN(C)N=Nc1ccc(C(N)=O)cc1	73.5%
Cc1ccc(C2SCC(=O)N2NC(=O)c2[nH]c3ccc(F)cc3c2-c2ccccc2)cc1 (centres undefined)	78.6%
COc1ccc(/C=C2/SC(=O)N(CC(=O)N3CCN(c4cc5c(cc4F)c(=O)c(C(=O)O)cn5C4CC4)CC3)C2=O)cc1	105%
COc1cc(NC(=O)CSc2nc3ccc(C)cc3c(=O)n2-c2ccccc2)cc(OC)c1OC	89.1%
CS(=O)(=O)Nc1cc(-c2ccc3ncnc(Nc4ccc(F)c(Cl)c4)c3c2)ccc1Cl	65.3%
Cc1ccc(Cn2cc(COc3ccc4c5ccnc(C)c5n(CCCc5ccccc5)c4c3)nn2)cc1	77.6%
OCc1cnccc1NCCCCOc1ccc(Oc2ccccc2)cc1	22.7%
CCOCCC(=O)O	106%
NC(=Nc1ccccc1)SCCCSC(N)=Nc1ccccc1	82.6%
